Test [1] has as its target Lysosomal acid glucosylceramidase (Homo sapiens) (UniProt P04062). Kind of test: Glucocerebrosidase-p2 (AID 348; in the data active means potency below about 10 µM; further: potency means the concentration at half of the fitted maximal effect). To be noted: purified GBA, blue fluorogenic substrate, 40 min. The procedure, abridged:
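Compounds titrated from 0.6 nM upwards against 0.2 nM enzyme in pH 5.9 citric acid/KH2PO4, taurocholate, tween-20; blue fluorogenic substrate 80 uM, 40 min room temperature, stopped and read Ex 365/Em 440 for AC50.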

The nature of test [2]: AP1 Signaling Pathway (AID 357; active means well fitted curve in either direction with a large enough effect, not every such curve was filed as active;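 further: ME-180 reporter cells stimulated with EGF at its EC50 level; on the % scale 0 is the no-effect control and ±100 the full control effect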). The settings on record: ME-180 AP-1-bla reporter, EGF-induced, beta-lactamase ratio, 5 h; at 7.69 µM (top of the series) unless noted. The gist of the method:
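Modulation of EGF-driven AP-1 transcription was assessed with a beta-lactamase reporter in ME-180 cells. Compound and EC50 EGF were co-incubated 5 hours at 37 °C before 2.5-hour CCF4 loading at room temperature and dual-emission reading.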

The target of test [3] is Cytochrome P450 1A2 (Homo sapiens) (UniProt P05177). The test is described as follows: p450-cyp1a2 (AID 410; calls by dose curve; further: potency means the concentration at half of the fitted maximal effect). The settings on record: recombinant CYP1A2, luciferin-ME demethylation, luminescence; series mostly up to 57 µM. The procedure, abridged:
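Human CYP1A2 (20nM) demethylated Luciferin-ME at its Km (100uM) in 100mM KPO4. After 10 min compound preincubation, NADPH regeneration ran the reaction 60 min at room temperature. Luciferin was read by luminescence, normalized to 57 uM furafylline.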

The nature of test [4]: NFAT Signaling Pathway (AID 444; active means well fitted curve in either direction with a large enough effect, not every such curve was filed as active;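 further: carbachol stimulus at about its EC50 of 1 µM final; on the % scale 0 is the no-effect control and ±100 the full control effect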). The settings on record: Jurkat NFAT-bla M1, carbachol, beta-lactamase ratio, 5 h; at 7.69 µM (top of the series) unless noted. The procedure, abridged:
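Jurkat cells with NFAT-driven β-lactamase reporter and co-expressed M1 receptor, stimulated with carbachol (final 1 uM, ~EC50), compound titration, 5 h at 37 °C. CCF4 loaded 1 h at RT; 460/530 nm ratio gave %activity and AC50.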

The nature of test [5]: Stat Signaling Pathway (AID 446; active means well fitted curve in either direction with a large enough effect, not every such curve was filed as active;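 further: ME-180 cervical cancer cells given 40 pM IL-6 alongside compound; SIE-controlled beta-lactamase reporter measured as 460/530 nm FRET emission ratio; on the % scale 0 is the no-effect control and ±100 the full control effect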). The settings on record: ME-180 SIE beta-lactamase reporter, IL-6 stimulated, 5 h; at 7.69 µM (top of the series) unless noted. The gist of the method:
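Screening format detects activators and inhibitors alike: ME-180 SIE-bla cells stimulated at 40 pM IL-6 for 5 hrs with compound, then dual-emission beta-lactamase read at 405 nm excitation.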

Test [6] deals with Glucocorticoid receptor (Homo sapiens) (UniProt P04150). The test is described as follows: GR-EFC Redistribution (AID 451; calls by dose curve; further: potency means the concentration at half of the fitted maximal effect). To be noted: CHO-K1 GR-EFC translocation, beta-gal luminescence, 2 h. The procedure, abridged:
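CHO-K1 cells expressing nuclear EA and GR-ED fragments of b-gal; compounds titrated up to 46 uM final, 2 h at 37 C. GR nuclear translocation read as complemented b-gal luminescence after 1 h RT detection.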

The target in test [7] is Mitogen-activated protein kinase 10 (Mus musculus) (UniProt Q61831). Kind of test: JNK3 AlphaScreen Assay (AID 530; active means well fitted curve in either direction with a large enough effect, not every such curve was filed as active;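 further: kinase came from lysate of stimulated human HepG2 cells; signal reports phosphorylation of biotinylated GST-cJun 1-79 at Ser73 with 10 µM ATP; on the % scale 0 is the no-effect control and ±100 the full control effect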). To be noted: JNK3 lysate, c-Jun phosphorylation; series mostly up to 57.1 µM. The gist of the method:
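qHTS format: compounds tested as titrations against IL-1beta/TNF-alpha-activated HepG2 lysate JNK3 with biotin-GST-cJun substrate and 10 uM ATP at room temperature. Loss of anti-phospho-cJun AlphaScreen signal indicates inhibition.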

For test [8], the target named is 3',5'-cyclic-AMP phosphodiesterase 4B (Homo sapiens) (UniProt Q07343). The test is described as follows: qHTS Assay for Inhibitors of PDE-IV (AID 607; active means well fitted activation curve with a large enough effect in the main read-out, with a control signal flat, not every such curve was filed as active; further: % of control where 0% means no effect). The settings on record: HEK293 ACTOne CNG channel cells, membrane potential fluorescence; series mostly up to 22.9 µM. The procedure, abridged: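 The readout is membrane depolarisation from a cAMP-sensing CNG channel, detected with a potential dye at ex 535/em 590. Cells were HEK293-derived (endogenous PDE-IV) at 1000 cells/well, titrated up to 22.9 uM final.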
Chain of 3',5'-cyclic-AMP phosphodiesterase 4B (Homo sapiens) (Q07343 whole entry, looked up): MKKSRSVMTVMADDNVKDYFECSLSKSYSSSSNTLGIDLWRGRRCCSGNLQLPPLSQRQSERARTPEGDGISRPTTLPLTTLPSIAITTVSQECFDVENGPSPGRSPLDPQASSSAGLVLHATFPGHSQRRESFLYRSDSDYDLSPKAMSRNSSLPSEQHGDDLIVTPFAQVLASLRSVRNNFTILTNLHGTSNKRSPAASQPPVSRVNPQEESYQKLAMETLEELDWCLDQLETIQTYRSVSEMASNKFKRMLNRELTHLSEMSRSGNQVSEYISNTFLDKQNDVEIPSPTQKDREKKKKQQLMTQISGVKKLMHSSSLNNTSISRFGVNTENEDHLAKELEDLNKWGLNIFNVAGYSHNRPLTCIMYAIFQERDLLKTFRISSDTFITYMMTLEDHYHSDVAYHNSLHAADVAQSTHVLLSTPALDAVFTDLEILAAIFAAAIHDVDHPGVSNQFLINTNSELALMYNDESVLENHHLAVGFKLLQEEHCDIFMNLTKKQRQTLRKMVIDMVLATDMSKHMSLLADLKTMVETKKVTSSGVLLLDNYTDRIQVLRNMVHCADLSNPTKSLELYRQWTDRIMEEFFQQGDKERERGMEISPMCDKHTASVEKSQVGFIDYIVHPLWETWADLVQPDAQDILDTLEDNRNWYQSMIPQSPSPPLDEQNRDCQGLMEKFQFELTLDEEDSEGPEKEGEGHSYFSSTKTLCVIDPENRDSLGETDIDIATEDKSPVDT

In test [9] the target is Cytochrome P450 3A4 (Homo sapiens) (UniProt P08684). Kind of test: qHTS Assay for Activators of Cytochrome P450 3A4 (AID 885). Further: nearly all actives have a fitted effect of over 65% in size. To be noted: recombinant CYP3A4, Luciferin-PPXE luminescence, 60 min; series mostly up to 57.1 µM. The procedure, abridged:
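Steps: enzyme/substrate mix dispensed; compound added, 10 min RT; NADPH regeneration solution added, 60 min RT; luciferin detection buffer stops reaction; 20 min later luminescence measured.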

The target of test [10] is Dual specificity protein kinase CLK4 (Homo sapiens) (UniProt Q9HAZ1). The test is described as follows: qHTS Assay for Inhibitors of CDC-like Kinase 4 (Kinase-Glo Assay) (AID 1770). Further: nearly all actives have a fitted effect of over 65% in size. Further: potency means the concentration at half of the fitted maximal effect. The settings on record: recombinant Clk4, Kinase-Glo ATP depletion luminescence; series mostly up to 66.7 µM. The gist of the method: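 25 nM Clk4 with 100 uM RS repeat peptide and 1 uM ATP (final) in Tris pH7.5, 10 mM MgCl2, 4.5 h at room temperature. Remaining ATP measured by Kinase-Glo luciferase luminescence.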
Chain of Dual specificity protein kinase CLK4 (Homo sapiens) (Q9HAZ1 whole entry, looked up): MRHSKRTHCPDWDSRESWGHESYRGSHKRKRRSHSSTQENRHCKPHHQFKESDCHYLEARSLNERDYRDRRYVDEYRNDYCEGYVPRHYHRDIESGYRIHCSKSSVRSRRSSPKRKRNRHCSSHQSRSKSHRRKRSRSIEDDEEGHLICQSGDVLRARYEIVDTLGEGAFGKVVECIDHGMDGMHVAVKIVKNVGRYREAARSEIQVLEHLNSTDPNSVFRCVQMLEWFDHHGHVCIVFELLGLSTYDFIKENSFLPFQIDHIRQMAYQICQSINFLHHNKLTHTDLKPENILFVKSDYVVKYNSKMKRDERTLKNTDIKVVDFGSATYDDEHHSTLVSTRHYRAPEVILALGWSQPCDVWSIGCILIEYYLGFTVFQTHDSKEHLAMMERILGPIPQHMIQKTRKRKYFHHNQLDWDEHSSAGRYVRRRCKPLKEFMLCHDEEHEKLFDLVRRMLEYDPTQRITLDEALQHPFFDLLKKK

The target is the same in test [11]. Kind of test: qHTS Assay for Inhibitors of CDC-like Kinase 4 (ADP-FP Assay) (AID 1795). Further: nearly all actives have a fitted effect of over 60% in size. Further: potency means the concentration at half of the fitted maximal effect. To be noted: Transcreener ADP fluorescence polarization; series mostly up to 50 µM. The procedure, abridged:
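Recombinant Clk4 (6.25 nM) phosphorylated 100 uM RS repeat peptide with 1 uM ATP in 25 mM Tris pH 7.5, 10 mM MgCl2, 0.5 mM EGTA, 2.5 mM DTT, 0.01% Triton X-100 for 1 h. ADP was detected by Transcreener ADP2 competitive fluorescence polarization after 30 min at room temperature.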

For test [12], the target named is Ubiquitin carboxyl-terminal hydrolase 1 (Homo sapiens) (UniProt O94782). The test is described as follows: Inhibitors of USP1/UAF1: Pilot qHTS (AID 504865).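 Further: rhodamine fluorescence freed from ubiquitin-rhodamine substrate followed over time; top concentration of the series differs between compounds; on the % scale 0 is the no-effect control and ±100 the full control effect; nearly all actives have a fitted effect of over 35% in size.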 The settings on record: purified USP1/UAF1, Ub-rhodamine cleavage fluorescence; series mostly up to 54.9 µM. The procedure, abridged:
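USP1/UAF1 complex at 1 nM preincubated 15 min at room temperature with compound, then Ub-Rho substrate added at 150 nM final. Fluorescence (480/540 nm) read kinetically in 50 mM HEPES pH 7.8, 0.5 mM EDTA, 1 mM TCEP, 0.1 mg/ml BSA, 0.01% Tween-20.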

A short description of test [13]: Primary qHTS for small molecule stabilizers of the endoplasmic reticulum resident proteome: Secreted ER Calcium Modulated Protein (SERCaMP) assay (AID 1508630). Further: on the % scale 0 is the no-effect control and ±100 the full control effect. The settings on record: SH-SY5Y GLuc-SERCaMP (Gaussia luciferase released on ER calcium loss) secretion, thapsigargin, luminescence; series mostly up to 38.4 µM. The gist of the method: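 GLuc-SERCaMP-expressing SH-SY5Y cells, pretreated 16 h with compound, are challenged with thapsigargin to empty ER calcium stores; after 4 h, coelenterazine is added directly to the medium and luminescence is imaged.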

Test [14] addresses Glucocorticoid receptor (Homo sapiens) (UniProt P04150). The test is described as follows: GR-GFP Redistribution (AID 450;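 active means compounds whose dose series gives a full or clear partial fitted curve of increased nuclear translocation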; further: potency means the concentration at half of the fitted maximal effect). The settings on record: U2OS GR-GFP nuclear translocation, laser cytometry, 2 h.
For test [15], the target named is Dual specificity protein kinase CLK4 (Homo sapiens) (UniProt Q9HAZ1). Kind of test: qHTS Assay for Inhibitors of CDC-like Kinase 4 (ADP-Glo Assay) (AID 1771). Further: potency means the concentration at half of the fitted maximal effect; nearly all actives have a fitted effect of over 70% in size. The settings on record: recombinant CLK4, ADP-Glo luminescence; series mostly up to 80 µM. The procedure, abridged: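 Clk4 (25 nM) was incubated 1 hr at room temperature with 100 uM RS repeat peptide and 1 uM ATP in buffer with 2 mM MgCl2, 0.5 mM EGTA, 2.5 mM DTT. ADP formed was quantified by ADP-Glo luminescence.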

Test [16] has as its target Cytochrome P450 3A4 (Homo sapiens) (UniProt P08684). Kind of test: qHTS Assay for Inhibitors and Substrates of Cytochrome P450 3A4 (AID 884). Further: potency means the concentration at half of the fitted maximal effect; nearly all actives have a fitted effect of over 50% in size. The settings on record: recombinant CYP3A4, Luciferin-PPXE luminescence; series mostly up to 57.1 µM. The gist of the method:
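20 nM human CYP3A4 with 25 uM Luciferin-PPXE (at KM) in 200 mM KPO4, preincubated 10 min with compound; NADPH regeneration started a 60 min RT reaction. Luciferin detected by luminescence, normalized to 57 uM ketoconazole as full inhibition.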

Here are results for 7 compounds from PubChem BioAssay (NCATS).

A number with no mark means an inactive call. Results filed as inconclusive are left out. Active and inactive are the calls of the source. Unless noted, the call rests on the fitted dose curve; in most records, active means well fitted curve in the direction sought with a large enough effect; inconclusive means small, poorly fitted or top-dose-only effect, or another doubt; inactive means no such curve, though single readings can be large; an effect the other way counts as inactive or inconclusive.

Chain of Cytochrome P450 3A4 (Homo sapiens) (P08684 whole entry, looked up): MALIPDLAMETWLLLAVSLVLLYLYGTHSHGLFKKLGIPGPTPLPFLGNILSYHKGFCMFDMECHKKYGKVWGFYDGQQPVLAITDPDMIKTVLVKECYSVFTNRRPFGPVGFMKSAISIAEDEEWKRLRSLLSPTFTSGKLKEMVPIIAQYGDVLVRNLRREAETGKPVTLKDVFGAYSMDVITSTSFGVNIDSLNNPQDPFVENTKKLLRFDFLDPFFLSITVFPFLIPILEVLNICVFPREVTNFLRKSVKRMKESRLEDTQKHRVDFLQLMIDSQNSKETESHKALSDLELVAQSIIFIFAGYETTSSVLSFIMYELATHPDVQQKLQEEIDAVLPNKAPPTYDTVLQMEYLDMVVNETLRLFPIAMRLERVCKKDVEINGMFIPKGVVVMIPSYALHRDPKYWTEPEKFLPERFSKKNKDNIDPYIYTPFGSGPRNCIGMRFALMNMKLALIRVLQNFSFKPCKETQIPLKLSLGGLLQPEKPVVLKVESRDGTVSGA
Chain of Ubiquitin carboxyl-terminal hydrolase 1 (Homo sapiens) (O94782 whole entry, looked up): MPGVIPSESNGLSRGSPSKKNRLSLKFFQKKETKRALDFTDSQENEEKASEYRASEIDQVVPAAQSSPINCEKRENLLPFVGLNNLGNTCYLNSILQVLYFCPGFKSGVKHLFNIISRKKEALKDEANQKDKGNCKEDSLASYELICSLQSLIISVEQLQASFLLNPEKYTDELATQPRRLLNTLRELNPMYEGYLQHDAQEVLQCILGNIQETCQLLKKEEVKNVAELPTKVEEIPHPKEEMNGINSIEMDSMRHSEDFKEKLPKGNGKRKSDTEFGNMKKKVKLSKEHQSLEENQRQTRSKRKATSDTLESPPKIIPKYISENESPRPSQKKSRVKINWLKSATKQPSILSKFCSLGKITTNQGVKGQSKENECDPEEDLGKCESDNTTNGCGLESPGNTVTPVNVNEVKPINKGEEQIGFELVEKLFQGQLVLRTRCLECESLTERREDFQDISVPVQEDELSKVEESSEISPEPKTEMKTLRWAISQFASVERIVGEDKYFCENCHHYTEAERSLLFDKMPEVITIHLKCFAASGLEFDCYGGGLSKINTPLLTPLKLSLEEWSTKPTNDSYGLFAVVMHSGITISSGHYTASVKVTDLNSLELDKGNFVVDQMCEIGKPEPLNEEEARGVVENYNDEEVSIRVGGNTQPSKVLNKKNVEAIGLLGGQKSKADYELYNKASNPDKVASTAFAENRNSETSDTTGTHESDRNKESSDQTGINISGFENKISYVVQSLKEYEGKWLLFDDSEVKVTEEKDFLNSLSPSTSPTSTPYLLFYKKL
Chain of Cytochrome P450 1A2 (Homo sapiens) (P05177 whole entry, looked up): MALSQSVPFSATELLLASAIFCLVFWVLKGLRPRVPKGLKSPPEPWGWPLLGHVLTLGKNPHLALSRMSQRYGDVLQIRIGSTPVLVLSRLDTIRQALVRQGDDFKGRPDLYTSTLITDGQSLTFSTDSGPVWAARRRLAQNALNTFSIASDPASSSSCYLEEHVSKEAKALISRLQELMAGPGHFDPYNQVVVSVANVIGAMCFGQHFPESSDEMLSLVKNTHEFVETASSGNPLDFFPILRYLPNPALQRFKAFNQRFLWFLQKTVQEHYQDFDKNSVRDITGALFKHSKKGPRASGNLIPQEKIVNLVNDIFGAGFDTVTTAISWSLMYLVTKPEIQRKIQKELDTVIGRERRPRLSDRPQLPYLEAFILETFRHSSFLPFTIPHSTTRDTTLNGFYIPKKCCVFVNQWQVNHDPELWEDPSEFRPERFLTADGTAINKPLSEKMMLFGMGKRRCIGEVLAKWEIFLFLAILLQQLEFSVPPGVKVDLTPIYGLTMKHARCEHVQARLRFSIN
Chain of Lysosomal acid glucosylceramidase (Homo sapiens) (P04062 whole entry, looked up): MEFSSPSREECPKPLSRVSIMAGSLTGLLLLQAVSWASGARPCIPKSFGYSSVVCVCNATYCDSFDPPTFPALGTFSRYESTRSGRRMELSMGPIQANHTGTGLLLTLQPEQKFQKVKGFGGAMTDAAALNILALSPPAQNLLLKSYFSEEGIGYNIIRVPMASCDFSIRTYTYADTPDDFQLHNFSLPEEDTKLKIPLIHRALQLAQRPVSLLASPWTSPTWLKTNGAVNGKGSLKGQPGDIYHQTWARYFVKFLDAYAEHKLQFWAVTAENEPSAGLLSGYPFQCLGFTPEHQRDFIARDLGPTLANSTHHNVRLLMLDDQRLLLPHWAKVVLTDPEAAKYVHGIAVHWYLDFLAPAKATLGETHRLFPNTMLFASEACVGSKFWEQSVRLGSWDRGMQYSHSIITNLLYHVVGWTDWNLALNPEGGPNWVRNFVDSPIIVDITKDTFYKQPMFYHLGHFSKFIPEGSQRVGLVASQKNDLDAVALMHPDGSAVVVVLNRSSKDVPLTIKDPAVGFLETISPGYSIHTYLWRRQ
Chain of Glucocorticoid receptor (Homo sapiens) (P04150 whole entry, looked up, the tested form may be a part): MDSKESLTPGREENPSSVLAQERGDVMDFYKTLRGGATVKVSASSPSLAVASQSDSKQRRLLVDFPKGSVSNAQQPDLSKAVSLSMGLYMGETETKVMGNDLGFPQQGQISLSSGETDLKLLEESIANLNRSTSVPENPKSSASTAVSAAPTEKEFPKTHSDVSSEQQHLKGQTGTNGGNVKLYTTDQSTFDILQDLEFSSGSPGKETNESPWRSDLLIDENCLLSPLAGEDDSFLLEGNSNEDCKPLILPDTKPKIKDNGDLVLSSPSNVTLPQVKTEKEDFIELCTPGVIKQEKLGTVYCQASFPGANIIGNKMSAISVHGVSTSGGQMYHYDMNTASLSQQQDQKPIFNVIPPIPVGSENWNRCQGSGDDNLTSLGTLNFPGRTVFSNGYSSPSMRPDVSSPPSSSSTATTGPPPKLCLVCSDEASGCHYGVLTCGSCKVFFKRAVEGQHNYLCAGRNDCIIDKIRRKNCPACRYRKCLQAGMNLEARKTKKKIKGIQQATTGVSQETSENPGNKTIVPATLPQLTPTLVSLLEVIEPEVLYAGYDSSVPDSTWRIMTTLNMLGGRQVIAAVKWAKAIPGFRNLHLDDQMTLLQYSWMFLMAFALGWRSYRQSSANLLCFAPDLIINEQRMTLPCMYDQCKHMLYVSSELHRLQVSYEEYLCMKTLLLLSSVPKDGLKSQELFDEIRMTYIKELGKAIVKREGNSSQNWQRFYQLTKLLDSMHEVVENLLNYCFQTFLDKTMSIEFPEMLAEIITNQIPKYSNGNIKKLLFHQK

Turning to `CN(C)C(=O)c1ccc(-c2nccc(NCc3cccs3)n2)cc1`, the Potency in test [1] is over 11.4 µM; in [3] it was 15.8 µM (active); in test [6] it was over 46 µM. The activity change, negative = inhibition in [2] is -0.866%; in test [4] it was 3.58%. In addition, in [5], the activity, negative = inhibition was -7.66%. Besides, the Potency entry in test [7], in [8], in test [9], in test [10], in test [11] and in test [12] was “inactive” each time. In test [13], the outcome was inactive.

For `COCCNc1nc(-c2cccc(NS(C)(=O)=O)c2)nc2ccccc12`, the Potency was over 11.4 µM in [1]; 3.16 µM (active) in test [3]; over 46 µM in test [14]; over 46 µM in [6]; 11.2 µM (active) in test [10]; 14.1 µM (active) in test [11]. In addition, the activity change, negative = inhibition is -25.4% in test [2] and 22.3% in test [4]. Besides, in test [5], the activity, negative = inhibition was -10.1%. The Potency entry in [7] and in [9] was “inactive” throughout. Besides, the outcome in test [13] was inactive.

In the case of `CNc1ncnc2ccc(-c3ccccc3C#N)cc12`, the activity change, negative = inhibition is 21.4% in [2] and 23.3% in test [4]. The Potency in test [3] is 1 µM (active); in test [14], over 46 µM; in test [6] it was over 46 µM; in [10], 6.31 µM (active); in test [15], 7.08 µM (active). Besides, the activity, negative = inhibition in test [5] was -1.74%. For the same compound, the Potency result in test [7], in test [8], in test [9] and in [12] was “inactive” throughout. Also, in [13], the result was inactive.

In the case of `Cn1c(=O)c(-c2ccccc2)nc2cnc(Nc3ccccc3)nc21`, the Potency is over 11.4 µM in test [1], 15.8 µM (active) in test [3], over 9.22 µM in test [14] and over 46 µM in [6]. The activity change, negative = inhibition is 6.58% in [2] and -7.03% in [4]. Also, in [5], the activity, negative = inhibition is 8.87%. Also, the Potency entry in test [7], in test [10], in test [11] and in test [12] was “inactive” in each case. The outcome in test [13] was inactive.

For `Cc1noc(C)c1-c1nccc(N2CCN(C)CC2)n1`, the activity change, negative = inhibition in test [2] was 16%; in test [4], -10.9%. Further, the Potency is 2 µM (active) in test [3], over 46 µM in test [14] and over 46 µM in test [6]. Besides, in test [5], the activity, negative = inhibition was 11.7%. Besides, the Potency result in [7], in test [8], in test [10], in [11] and in test [12] was “inactive” throughout. Further, in test [13], the result was inactive.

With `COCCn1c(=O)c(-c2cc(F)cc(F)c2)nc2cnc(N(C)C)nc21`, the Potency was over 11.4 µM in test [1], 5.01 µM (active) in [3], over 9.22 µM in test [14] and over 46 µM in [6]. In addition, the activity change, negative = inhibition in [2] was 3.27%; in test [4], -6.48%. The activity, negative = inhibition in [5] was -2%. Further, the Potency entry in [7], in test [8], in test [10] and in test [12] was “inactive” each time. For the same compound, in test [13], the outcome was inactive.

`CS(=O)(=O)Nc1cccc(-c2cncnc2Nc2ccccc2)c1`: the Potency in test [1] is over 11.4 µM; in [3], 5.01 µM (active); in test [14], over 46 µM; in test [6], over 46 µM; in test [16], 0.501 µM (active); in test [15] it was 22.4 µM (active). Besides, the activity change, negative = inhibition in [2] was -20.2%; in [4], 23.9%. Besides, in test [5], the activity, negative = inhibition was -2.71%. For the same compound, the Potency result in test [7], in test [8], in [9], in [11] and in [12] was “inactive” throughout. In addition, the outcome in [13] was inactive.
